Results on 3 molecules are retold here after PubChem BioAssay (NCI).

Some test systems named below: HCT-15 colon; HT29 colon; SNB-19 CNS; U251 CNS; PC-3 prostate; SK-MEL-5 melanoma; UACC-62 melanoma; LOX IMVI melanoma; SK-MEL-28 melanoma.
Holding throughout (assay): NCI-60 one-dose screen, 48 h (100 = growth as untreated, 0 = no growth, -100 = all killed)
Common to all, as to details: 10 µM unless noted

Compounds without any hit were thinned out: in the full panel of roughly 83,000, 20% have a hit.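 Interpretation: 100, growth as untreated; towards 0, rising growth inhibition; 0, no net growth; 0 to -100, cell death. Compounds scoring below 10 were considered active.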 A number with no mark means an inactive call. Active and inactive are the calls of the source.

For the molecule `Brc1cccc(-c2cc(-c3ccc4nccnc4c3)[nH]n2)c1`, the growth was 9.57% [25 µM] (active) with HCT-15 colon; 5.66% [25 µM] (active) in the assay on HT29 colon; 30.5% [25 µM] in the assay with SNB-19 CNS; 21.7% [25 µM] in the assay with U251 CNS; 27% [25 µM] in the assay on PC-3 prostate; 20.9% [25 µM] in the assay with SK-MEL-5 melanoma. Further, the growth is 38.1% [25 µM] with UACC-62 melanoma, 18.6% [25 µM] in the assay on LOX IMVI melanoma and 64.9% [25 µM] in the assay on SK-MEL-28 melanoma.

Turning to `c1coc(CNc2ccnc(Nc3ccc(OCCN4CCCCC4)cc3)n2)c1`, the growth was 89.6% in the assay with HCT-15 colon; 57.6% in the assay with HT29 colon; 97.3% in the assay on SNB-19 CNS; 85.8% in the assay on U251 CNS; 82.9% in the assay on PC-3 prostate; 80.3% with SK-MEL-5 melanoma. Also, the growth with UACC-62 melanoma is 93.6%; in the assay on LOX IMVI melanoma it was 82.6%; with SK-MEL-28 melanoma, 107%.

For the molecule `CN(C[C@H]1Cc2c(cccc2N2CCN(c3ncccn3)CC2)CN1)[C@H]1CCCc2cccnc21`, the growth in the assay with HCT-15 colon is 31.6%; in the assay with HT29 colon it was 21.2%; in the assay on SNB-19 CNS, 41%; in the assay with U251 CNS, 24.1%; in the assay on PC-3 prostate it was 34.2%; in the assay with SK-MEL-5 melanoma, 26.9%. Besides, the growth is 53.7% with UACC-62 melanoma, 36.4% in the assay on LOX IMVI melanoma and 65.2% with SK-MEL-28 melanoma.
